PubChem BioAssay (NCI)
Several values for one entry are separate records, joined by “and”; a condition that tells them apart may be missing. Equal values may be shown once. Compounds without any hit were thinned out: in the full panel of roughly 83,000, 20% have a hit.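 For each line, cells grew in 96-well plates with the test compound present at a single concentration for 48 hours.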 Activity calls are given as the source filed them. The calls were made as follows: active = growth percent below 10; inactive = the rest.

Legend:
Test in all cases: NCI-60 one-dose screen, 48 h (100 = growth as untreated, 0 = no growth, -100 = all killed)
[1] = tested on: NCI-H23 lung; details: 10 µM
[2] = tested on: NCI-H226 lung; details: 10 µM
[3] = tested on: NCI-H322M lung; details: 10 µM
[4] = tested on: HOP-62 NSCLC; details: 10 µM
[5] = tested on: NCI-H460 lung; details: 10 µM
[6] = tested on: HOP-92 NSCLC; details: 10 µM
[7] = tested on: NCI-H522 lung; details: 10 µM unless noted
[8] = tested on: A549/ATCC NSCLC; details: 10 µM
[9] = tested on: 786-0 renal; details: 10 µM
[10] = tested on: COLO 205 colon; details: 10 µM
[11] = tested on: DU-145 prostate; details: 10 µM unless noted
[12] = tested on: K-562 leukemia; details: 10 µM
[13] = tested on: MALME-3M melanoma; details: 10 µM
[14] = tested on: MDA-MB-231 breast; details: 10 µM
[15] = tested on: RXF 393 renal; details: 10 µM unless noted
[16] = tested on: SF-268 CNS; details: 10 µM
[17] = tested on: SF-295 CNS; details: 10 µM
[18] = tested on: SF-539 CNS; details: 10 µM
[19] = tested on: UACC-257 melanoma; details: 10 µM
[20] = tested on: M14 melanoma; details: 10 µM

Measured: growth

O=C(/C=C/c1ccccn1)c1ccccc1
inactive: [1] 83.8% | [2] 86.1% | [3] 88.8% | [4] 93.8% | [5] 26.5% | [6] 78.3% | [8] 76.3% | [9] 15.6% | [10] 32% | [11] 60.5% | [12] 14% | [13] 91% | [14] 90.2% | [15] 90.6% | [16] 85.4% | [17] 87.5% | [18] 68.5% | [19] 72.9% | [20] 42.1%
active: [7] -75.6%

Clc1cc(Cl)c(Cl)nn1
inactive: [1] 105% | [2] 99.8% | [3] 109% | [4] 94.2% | [5] 99% | [6] 91.9% | [7] 80.7% | [8] 57.9% | [9] 99.4% | [10] 120% | [11] 115% | [12] 106% | [13] 109% | [14] 105% | [15] 122% | [16] 101% | [17] 107% | [18] 100% | [19] 70.4% | [20] 93%

OCC(O)C(O)C(O)C(/C=N/Nc1ccccc1)=N/Nc1ccccc1 (stereo unspecified)
inactive: [1] 93.1% | [2] 91.4% | [3] 68.9% | [4] 70.2% | [5] 89.9% | [6] 75.1% | [7] 55.5% | [8] 87.3% | [9] 107% | [10] 96.5% | [11] 89.1% | [12] 67.1% | [13] 101% | [14] 79.7% | [15] 86.7% | [16] 75.5% | [17] 83.6% | [18] 91.3% | [19] 104% | [20] 87.5%

O=C(Nc1ccc(C(=O)O)c(O)c1)c1ccccc1
inactive: [1] 104% and 97.9% | [2] 101% | [3] 100% and 97.7% | [4] 95.3% and 91.7% | [5] 109% | [6] 81.4% and 103% | [7] 93.3% and 89.8% | [8] 101% and 95.6% | [9] 109% and 97% | [10] 102% and 130% | [11] 108% and 126% | [12] 101% and 102% | [13] 88.5% and 92.3% | [14] 98.5% and 104% | [15] 112% and 107% | [16] 108% and 121% | [17] 106% and 95.1% | [18] 98% and 104% | [19] 98.5% and 94.3% | [20] 106% and 99.6%

Clc1ccc(/C=C/c2ccccn2)c(Cl)c1
inactive: [1] 93.7% | [2] 97.1% | [3] 85.5% | [4] 96.2% | [5] 95.2% | [6] 84% | [7] 81.2% | [8] 90% | [9] 105% | [10] 94.7% | [11] 116% | [12] 93.6% | [13] 102% | [14] 85.5% | [15] 108% | [16] 99% | [17] 94.5% | [18] 89.3% | [19] 99.7% | [20] 106%

NNc1ccc2ccccc2c1
inactive: [1] 87.9% and 94.4% | [2] 87.3% and 85.8% | [3] 83% and 97.3% | [4] 81.1% and 97.4% | [5] 105% | [6] 97% and 95.6% | [7] 79.5% and 98.6% | [8] 102% and 106% | [9] 99.8% and 98.3% | [10] 94% and 109% | [11] 98.5% and 111% | [12] 86% and 115% | [13] 90.1% and 96.8% | [14] 68.7% and 90.1% | [15] 122% and 98.9% | [16] 75.8% and 96.8% | [17] 95.8% and 102% | [18] 86% and 100% | [19] 107% and 105% | [20] 89.6% and 96.8%

CCCCCCCCCCCCSC(=NC)NC
-23.8% (active) and 62.9% (inactive): [9]
4.6% (active) and 65% (inactive): [17]
active: [10] -85.4% and -86.3% | [12] 3.08% and 2.7%
inactive: [1] 35.4% and 54.9% | [2] 66.3% and 79.1% | [3] 52.8% and 95.6% | [4] 76.3% and 87.2% | [7] 57.7% and 85% | [8] 64.4% and 87.7% | [11] 41.3% and 75.6% | [13] 40% and 72.8% | [15] 40.9% and 70.6% | [16] 40.9% and 74.9% | [18] 29.3% and 55.4% | [19] 66.4% and 98.2%
-19.2% (active) and 60.6% (inactive): [20]
4.19% (active) and 42.7% (inactive): [5]
-28.3% (active) and 40.4% (inactive): [14]
-1.15% (active) and 36% (inactive): [6]

CSC1SCC2C(=O)N(C)C(C(C)C)C(=O)OCC(NC(=O)c3cnc4ccccc4n3)C(=O)NC(C)C(=O)N(C)C1C(=O)N(C)C(C(C)C)C(=O)OCC(NC(=O)c1cnc3ccccc3n1)C(=O)NC(C)C(=O)N2C (stereo unspecified)
active: [1] -28.2% | [2] -5.57% | [3] 9.51% | [4] -12.4% | [5] 4.33% | [6] -20.3% | [7] -16.1% | [8] -15.2% | [9] -10.6% | [10] -45.3% | [11] -19.5% | [12] -61.8% | [13] -23.1% | [14] -8.05% | [15] -0.0463% | [16] -2.43% | [17] -22.3% | [18] -52.9% | [19] -13.6%

CCCCCCCCCCCC[N+](C)(C)Cc1ccccc1
active: [7] -4.63% | [12] -5.13% | [13] -19.2% | [15] -38.7% | [16] 8.3% | [19] 2.24% | [20] 7.19%
inactive: [1] 23.8% | [2] 55% | [3] 87.7% | [4] 28% | [5] 71.9% | [8] 70.9% | [9] 28.1% | [10] 15.7% | [11] 24.8% | [14] 25.3% | [17] 46.3% | [18] 53.6%

O=C1C=CC(=CC=C2C=CN(CCCCCCCCCCCO)C=C2)C=C1
active: [10] -42.6% | [19] 4%
inactive: [1] 20% | [2] 59.6% | [3] 92.4% | [4] 44.5% | [5] 17.5% | [6] 24% | [7] 18.2% | [8] 46.3% | [9] 67.2% | [11] 44.3% | [12] 24.7% | [13] 41.6% | [15] 69.2% | [17] 45.3% | [18] 41.4% | [20] 45.4%

O=C(/C=C/c1cccnc1)c1ccccc1
active: [7] -44.2%
inactive: [1] 96.6% | [2] 96.6% | [3] 113% | [4] 108% | [5] 87.6% | [6] 84% | [8] 99.3% | [9] 93.7% | [10] 101% | [11] 105% | [12] 28.9% | [13] 94.2% | [14] 116% | [15] 112% | [16] 100% | [17] 112% | [18] 96.2% | [19] 93.5% | [20] 88.6%

COC(=O)C1C(O)C(C)C(O)C(C)C=C(C)C2=C3C(=C(C)C(=O)c4c(O)c(c(C)c(OC(C)=O)c43)NC(=O)C(C)=C/C=C\C(C)C(O)C(C)C1O)OCO2 (stereo unspecified)
inactive: [1] 107% | [2] 104% | [3] 140% | [5] 114% | [7] 75.3% | [8] 112% | [9] 101% | [10] 125% | [11] 115% | [12] 127% | [13] 126% | [14] 105% | [15] 125% | [16] 112% | [17] 108% | [18] 110% | [19] 118% | [20] 108%
active: [6] -5.62%

CS(=O)(=O)OC1CC(n2ccc(=O)[nH]c2=O)OC1COC(c1ccccc1)(c1ccccc1)c1ccccc1 (stereo unspecified)
inactive: [1] 106% | [2] 104% | [3] 89.1% | [4] 106% | [5] 112% | [7] 86.1% | [8] 101% | [11] 99.8% | [12] 98.5% | [13] 91.9% | [14] 106% | [15] 105% | [16] 103% | [17] 110% | [18] 105% | [19] 102% | [20] 88.7%

NNc1c2ccccc2nc2ccccc12
inactive: [1] 47.4% | [2] 48.5% | [3] 75.9% | [4] 64.6% | [5] 10% | [6] 88.1% | [7] 33.2% | [8] 23.6% | [9] 34.2% | [10] 67.6% | [11] 66% | [12] 49.2% | [13] 62.5% | [14] 65.2% | [15] 72.8% | [16] 50.1% | [18] 42.8% | [19] 34.9% | [20] 66.4%
